Compound activity (PubChem)
TRHR agonist = agonists of human TRH receptor. P34981. TRHR cells, calcium flux fluo-8, FDSS agonist mode. activation, % at 2 µM. 360,000 compounds, 0.18% hits. AID 493084; note: 0% is about no effect
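TRHR-expressing cells, plated overnight in medium with 10% serum, were loaded with fluo-8 calcium dye at room temperature. After a 10 s baseline, library compound was pin-added and calcium release was recorded kinetically (ex 480/em 530) as agonist response.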
Glioma ERSR ind = inducers of ER stress response in human glioma cells | AID 602332 | 420,000 compounds, 0.02% hits | Potency, µM, for the others: at the highest dose activation, actives largely listed as activators | U87-MG GRP78 promoter luciferase reporter, 16 h; active = well fitted activation curve with a large enough effect; note: potency is the fitted concentration of half-maximal effect; series mostly up to about 76 µM; % of control where 0% means no effect; nearly all actives have a fitted effect of over 35% in size
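Stably transfected U87-MG human glioma cells carrying a GRP78-based luminescent sensor were seeded at 1000 cells/well, pin-dosed with compounds and incubated 16 h. Luciferase reagent was then added, and end-point luminescence was read after 10 min at room temperature.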
D1 ag = activates the human D1 dopamine receptor | P21728 | HEK293 T-REx D1 cells, calcium flux, agonist mode | activation, % at 2 µM | 360,000 compounds, 1% hits; note: 0% is about no effect
Target sequence (P21728 whole entry, looked up): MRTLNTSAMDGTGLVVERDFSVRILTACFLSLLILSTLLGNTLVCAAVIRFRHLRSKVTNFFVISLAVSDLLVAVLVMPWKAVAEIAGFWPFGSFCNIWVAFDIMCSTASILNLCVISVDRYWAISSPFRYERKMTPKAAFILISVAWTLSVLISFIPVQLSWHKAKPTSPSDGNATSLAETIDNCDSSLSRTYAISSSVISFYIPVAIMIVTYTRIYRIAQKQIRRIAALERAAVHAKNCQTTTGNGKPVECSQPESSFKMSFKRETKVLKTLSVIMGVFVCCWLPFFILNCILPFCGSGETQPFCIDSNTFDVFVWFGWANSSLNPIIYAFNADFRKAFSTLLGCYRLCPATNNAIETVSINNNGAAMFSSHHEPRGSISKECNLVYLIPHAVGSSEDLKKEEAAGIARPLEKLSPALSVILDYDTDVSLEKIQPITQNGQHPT
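Agonism was scored from calcium flux recorded over 180 s (1 read/s) after pintool compound addition, following a 10-cycle baseline. Cells were inducible force-coupled HEK293 TREx D1, plated overnight at 30 C and loaded with no-wash calcium dye.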
TRHR enhancer = allosteric enhancers of human TRH receptor; P34981; TRHR cells, fluo-8 calcium fluorescence, EC20 TRH enhancement; enhancement, % at 2 µM; 360,000 compounds, 0.66% hits; AID 493056; in the data active = enhancement above about 30%; note: 0% is about no effect
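Enhancer read-out: after compound pinning and an initial kinetic agonist-mode read, an EC20 of TRH (10 nM final) was injected and fluo-8 calcium signal (Ex 480/Em 530) followed at 1 s/cycle for 100 cycles in TRHR-expressing cells.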
D1 PAM = potentiators of human D1 dopamine receptor | potentiation, % at 10 µM | 360,000 compounds, 0.036% hits | P21728 | HEK293 TREx D1 cells, calcium flux, dopamine EC20 potentiation; in the data active = potentiation above about 30%; note: 0% is about no effect
D1 antagonist = human D1 dopamine receptor antagonism; HEK293 TREx D1 cells, calcium flux, dopamine EC80; hits give low values; activity change, negative = inhibition, % at 10 µM; 360,000 compounds, 3.2% hits; AID 504652; in the data active = activity change below about -30%; note: % is set by controls: 0 for no effect and ±100 for the full control effect
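Kinetic fluorescence of a calcium dye serves as the read-out. D1-expressing Hek293 Trex cells, induced overnight at 30 C, are exposed to compound for 180 s before an EC80 dopamine addition, then read 180 s further.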
The depositor's hits bear a star; / = no result shown. An excerpt weighted towards active compounds, which were near 4% of everything screened. Cut-off read from the data, not from the text of the source, unless noted: active = activation above about 30%; inactive = the rest.

SMILES | TRHR agonist | Glioma ERSR ind | D1 ag | TRHR enhancer | D1 PAM | D1 antagonist
COc1ccccc1Nc1nc(C)nc(N)c1S(=O)(=O)c1ccccc1 | -2 | -5% | 2 | -1 | -2 | 1
Cc1ccccc1-c1cc(C(=O)N2CCCC2)c2ccccc2n1 | 0 | -5% | 4 | 31* | 4 | -9
O=c1cc[nH]c2ccc(OC(F)(F)F)cc12 | 1 | 3% | 4 | 0 | 0 | 5
CC(=O)c1ccc(OCC(O)CN(C)Cc2cccs2)cc1 (stereo unspecified) | -1 | -4% | 37* | 3 | 1 | -43*
Cc1c(Cl)ccc2c1NC(=O)[C@]21N[C@@H](Cc2ccccc2)[C@H]2C(=O)N(c3ccc(F)cc3)C(=O)[C@H]21 | -1 | -4% | 34* | 5 | 16 | -1
Cn1c(CCNC(=O)c2ccco2)nc2cc(NC(=O)COc3ccc(Cl)cc3)ccc21 | 0 | -1% | -1 | -7 | 1 | -4
Nc1ccc2nc(-c3ccccc3)[nH]c2c1 | 0 | -7% | 3 | 1 | 0 | -6
O=C(Nc1nc(-c2ccccn2)cs1)c1ccc(-c2ccccc2F)o1 | 0 | 32µM* | 11 | 17 | 0 | 3
O=C(CCCN1C(=O)S/C(=C\C=C\c2ccccc2)C1=O)Nc1ccc(O)cc1 | -1 | 7% | 14 | 5 | 0 | -31*
Cc1ccc(C(OCC(O)CNCc2ccc(F)cc2)c2ccccc2)cc1 (stereo unspecified) | 2 | -14% | 67* | 1 | 31* | 4
Cc1ccc(CN=c2c([N+](=O)[O-])nn(-c3ccc(Cl)cc3)n2O)cc1 | 0 | 0% | 0 | 3 | -1 | -25
COc1ccccc1C(=O)N/C(=C\c1cn(S(=O)(=O)N(C)C)c2ccccc12)C(=O)NCCCn1ccnc1 | -2 | -3% | -1 | -3 | -1 | 20
CCn1c(C)nc2cc(C(=O)NNC(=O)c3ccc(C)cc3)ccc21 | 0 | -1% | -2 | 0 | -3 | 5
Cc1cc(CN2CCN(c3ccccc3F)CC2)cs1 | 0 | -1% | 0 | -1 | -8 | -58*
Cc1cccc(C(=O)NC(=S)NNC(=O)c2ccc(Cl)cc2)c1 | 29 | 35µM* | 172* | 4 | 24 | 34
O=C(Nc1cc(Cl)ccn1)C1CCN(S(=O)(=O)c2cccs2)CC1 | 0 | 6% | 5 | 0 | -15 | -31*
NC(=O)c1c(NC(=O)c2c(F)cccc2F)sc2c1CCN(Cc1ccccc1)C2 | 49* | -2% | 155* | 6 | -1 | 12
Cc1c(NC(=O)Nc2cccs2)cccc1[N+](=O)[O-] | 1 | 0% | 18 | 3 | -12 | -36*
O=c1c2cc(N3CCOCC3)ccc2[nH]c(=S)n1CCCN1CCN(c2ccccc2F)CC1 | 0 | / | 3 | 2 | -7 | -71*
Cc1cc(Cl)ccc1N=c1ssnc1Cl | 6 | -4% | 30* | -3 | 0 | -17
COC(=O)Cc1[nH]nc2c1C(c1ccc(O)c(OC)c1)C(C#N)=C(N)O2 (stereo unspecified) | 0 | -2% | 3 | 2 | 0 | -9
Cc1nc(-c2cccc(NC(=O)Nc3ccc([N+](=O)[O-])cc3)c2)no1 | 2 | 5% | 25 | -9 | -6 | -45*
NC(N)=NCCCC(N)C(=O)O (stereo unspecified) | / | -3% | / | / | / | /
Cc1ccc(S(=O)(=O)N2CCCN(C(=O)c3cc4ccccc4[nH]3)CC2)cc1 | -1 | 2% | 21 | 7 | -8 | -2
CC(CCc1ccccc1)NC(=O)c1ccccc1 (stereo unspecified) | 0 | 3% | 0 | -4 | -4 | 2
SMILES | TRHR agonist | Glioma ERSR ind | D1 ag | TRHR enhancer | D1 PAM | D1 antagonist
CCc1nc2ccc(C(=O)Nc3ccc4c(c3)OCO4)cc2nc1CC | 0 | 2% | 0 | 39* | -4 | -10
CCn1c(-c2ccccc2F)nc2cc(NC(C)=O)cc(C(=O)N3CCC[C@H]3C(=O)OC)c21 | / | -1% | / | / | / | /
Cc1c(/C=N/NC(=O)C(C)(C)Oc2ccc(Cl)cc2)cnn1C | -1 | -8% | -2 | 1 | -2 | 1
COc1ccc(-c2cc(C(F)(F)F)n3nc(C(=O)Nc4cc(C)ccc4C)cc3n2)cc1 | 1 | -1% | 0 | 5 | -1 | -1
CCOC(=O)c1csc(CCNC(=O)c2ccccc2)n1 | / | 0% | / | / | / | /
COc1ccc(C2=NS(=O)(=O)N(C)C(C(=O)N3CCCCC3)=C2)cc1OC | 0 | -4% | 3 | -1 | -2 | -10
CCCOC(=O)c1c(-c2ccccc2)nc(CC)c(C(=O)SCC)c1CCC | 0 | -4% | -1 | 5 | -1 | -48*
CCCc1cc(NCCN(C)C)n2c(nc3ccccc32)c1C#N | 0 | -1% | 0 | -5 | -2 | 9
Cc1cccc(OCCCC(=O)Nc2ccc(N(C)C)cc2)c1 | -1 | 4% | 6 | 3 | -3 | -2
O=C(CCn1cnc2ccccc21)N=Nc1c(O)[nH]c2ccccc12 | -1 | 1% | 2 | -4 | -9 | -77*
Cc1ccc(/C=C/C(=O)N2CCC(Cc3ccccc3)CC2)cc1 | 1 | 2% | 10 | 6 | -9 | -33*
CN(C)c1ccc(/C=C/c2ccnc3ccccc23)cc1Br | / | -1% | / | / | / | /
COc1ccccc1N1C(=O)C2C(C(=O)c3ccccc3)=NN(c3ccccc3OC)C2C1=O (stereo unspecified) | 27 | -5% | 78* | -1 | 0 | 8
CCOC(=O)/C(C#N)=C\c1cn(C)c2ccccc12 | -1 | 0% | 3 | -1 | -4 | -32*
Cc1c(C(=O)Nc2cc(F)cc(F)c2)cnn1-c1ccccc1 | 2 | 4% | 6 | 37* | -8 | -32*
CCCS(=O)(=O)NCc1c(C)ncc2c1CCN(C(=O)/C=C/c1ccc(F)cc1F)C2 | / | -4% | / | / | / | /
CCc1ccc(NCc2cc3cc4c(cc3n(CC(=O)Nc3ccc(Cl)cc3)c2=O)OCO4)cc1 | -1 | -5% | 176* | 3 | 4 | -2
CCOc1ccccc1OCC(=O)Nc1cc(S(=O)(=O)N2CCCCC2)ccc1N1CCN(CC)CC1 | 0 | -6% | 3 | 14 | -8 | -36*
Cc1ccc(-c2noc(C3CCCN(C(=O)c4c(F)cccc4F)C3)n2)cc1 (stereo unspecified) | -1 | 2% | 3 | -5 | -3 | -10
O=C(COc1ccc(Cl)cc1)NCc1ccccc1 | 0 | -1% | 1 | -2 | -3 | -12
COc1ccc(C(=O)C2C(=O)C(=O)N(Cc3ccco3)C2c2cccs2)cc1 (stereo unspecified) | / | -1% | / | / | / | /
CC(=O)Nc1cccc(C(=O)OCC(=O)c2ccc(S(=O)(=O)N3CCCCC3)cc2)c1 | 0 | -4% | 8 | -8 | -4 | -37*
